USP28 inh: human USP28 deubiquitinase inhibition; AID 1645857; inhibition, % at 25 µM; Q96RU2; hit rate 3% among 47,000; purified USP28, Ub-rhodamine cleavage fluorescence, 30 min
OTUD3 block: human OTUD3 deubiquitinase inhibition. Q5T2D3. purified OTUD3, Ub-rhodamine fluorescence, 2 h. inhibition, % at 25 µM. hit rate 0.7% among 47,000. AID 1645858
USP30 inh: human USP30 deubiquitinase inhibition. inhibition, % at 25 µM. hit rate 5.3% among 47,000. purified USP30, Ub-rhodamine cleavage fluorescence. AID 1645860. Q70CQ3
USP17 inh: human USP17-like deubiquitinase inhibition; A8MUK1; purified USP17, Ub-rhodamine cleavage fluorescence, 3 h; inhibition, % at 50 µM; hit rate 6.5% among 47,000
Target sequence (A8MUK1 whole entry, looked up): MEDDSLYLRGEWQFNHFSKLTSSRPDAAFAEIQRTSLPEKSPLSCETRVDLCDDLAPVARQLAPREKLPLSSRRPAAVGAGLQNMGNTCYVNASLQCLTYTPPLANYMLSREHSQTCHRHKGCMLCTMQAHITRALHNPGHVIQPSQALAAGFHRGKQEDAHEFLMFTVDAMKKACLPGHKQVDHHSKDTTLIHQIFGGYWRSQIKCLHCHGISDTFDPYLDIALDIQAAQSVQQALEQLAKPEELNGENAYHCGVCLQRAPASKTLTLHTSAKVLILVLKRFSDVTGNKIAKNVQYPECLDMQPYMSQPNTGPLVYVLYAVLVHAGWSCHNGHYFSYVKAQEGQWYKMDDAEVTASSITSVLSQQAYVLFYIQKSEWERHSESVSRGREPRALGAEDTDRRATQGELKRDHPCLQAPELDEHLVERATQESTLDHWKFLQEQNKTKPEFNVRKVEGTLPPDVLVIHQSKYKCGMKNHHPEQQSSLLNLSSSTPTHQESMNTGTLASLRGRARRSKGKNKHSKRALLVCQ
Numbers without * were called inactive. The list is not random: actives were taken first. Their share in the collection is about 11%. Cut-off read from the data, not from the text of the source: active = inhibition above about 30%; inactive = the rest.

How did O=C(Cn1nc2c3c4c(sc3ncn2c1=O)CCCCC4)Nc1ccc(Cl)cc1F do in these assays?
USP28 inh: 18; OTUD3 block: 15; USP30 inh: 29; USP17 inh: 70*

How did O=c1[nH]ccn2nc3c(c12)CCc1ccccc1-3 do in these assays?
OTUD3 block: 5; USP17 inh: 36*

What do the screens show for `COc1ccc2[nH]cc(CCN=C(NC(=O)c3ccccc3)Nc3nc(C)cc(C)n3)c2c1`?
USP28 inh: -12; OTUD3 block: -2; USP30 inh: 3; USP17 inh: -11

How did c1ccc(C2(c3nnc(C4CC4)o3)CCOCC2)cc1 do in these assays?
USP28 inh: -10; OTUD3 block: -3; USP30 inh: -7

How did Cc1cccnc1-n1c(C)c(C)c2c1ncn1nc(-c3ccco3)nc21 do in these assays?
USP28 inh: 3; OTUD3 block: 10; USP30 inh: 0; USP17 inh: 40*

How did Nc1ncnc2nc(C3CCN(C(=O)Cc4ccccc4)C3)ccc12 (stereo not drawn) do in these assays?
OTUD3 block: 0; USP17 inh: -9

Results for CCCc1cc(=O)oc2cc(OCC(=O)NCc3ccncc3)ccc12 ?
USP28 inh: -4; OTUD3 block: -6; USP30 inh: 1; USP17 inh: -7

How did CCCCCCCCCCCCCCCC(=O)NC(CCC(=O)O)C(=O)NC(CCCN)C(=O)NC1Cc2ccc(cc2)OC(=O)C(C(C)CC)NC(=O)C(Cc2ccc(O)cc2)NC(=O)C(CCC(N)=O)NC(=O)C2CCCN2C(=O)C(C(C)C)NC(=O)C(CCC(=O)O)NC(=O)C(C(C)O)NC1=O (stereo not drawn) do in these assays?
USP28 inh: 13; OTUD3 block: 21; USP30 inh: -5; USP17 inh: 15

How did COc1ccc(OC)c(NC(=O)CCc2nc3ccccc3[nH]2)c1 do in these assays?
USP28 inh: 3; OTUD3 block: 4; USP30 inh: 5; USP17 inh: 8

Results for CCCOc1ccc(S(=O)(=O)Nc2ccc3cn[nH]c3c2)c2ccccc12 ?
USP28 inh: 1; OTUD3 block: -8; USP30 inh: -18; USP17 inh: 5

Results for Cc1c(Cl)cccc1NC(=O)c1ccc(N2CCCC2)nn1 ?
USP28 inh: 25; OTUD3 block: 13; USP30 inh: 61*; USP17 inh: 56*

How did Cc1ccc(-n2nc(C)c3nc(CCC(=O)Nc4ccc(OC(F)(F)F)cc4)c(=O)n(C)c32)cc1 do in these assays?
USP28 inh: -2; OTUD3 block: 5; USP30 inh: 31*; USP17 inh: 4

Results for Cc1nc(N2CCCCC2)ncc1-c1cc(=O)[nH]c(Nc2nc(C)c3ccccc3n2)n1 ?
USP28 inh: 10; OTUD3 block: -4; USP30 inh: 60*; USP17 inh: 66*

Results for O=C(CSc1ccc2nnc(-c3cccc(F)c3)n2n1)N1CCCCC1 ?
USP28 inh: 5; OTUD3 block: 2; USP30 inh: 9; USP17 inh: 18

How did CC(=O)c1cccc(NC(=O)c2ccc3noc(-c4ccc(F)cc4)c3c2)c1 do in these assays?
USP28 inh: 9; OTUD3 block: 21; USP30 inh: 41*; USP17 inh: 0

Results for O=C(CCCn1c(=O)[nH]c2cc(Cl)ccc2c1=O)N1CCN(c2ncccn2)CC1 ?
USP28 inh: 0; OTUD3 block: 5; USP30 inh: -2; USP17 inh: 0

What do the screens show for `Cc1ccc2c(c1)N(Cc1ccc(Cl)cc1)C(=O)CCS2`?
USP28 inh: 27; OTUD3 block: 14; USP30 inh: 30*; USP17 inh: 24

What do the screens show for `Cc1ccccc1CNS(=O)(=O)c1cc(-c2[nH]ncc2C(=O)N(C)C)oc1C`?
USP28 inh: -15; OTUD3 block: -6; USP30 inh: -25; USP17 inh: -10

How did Cc1ccc(Nc2nc(O)c(CC(=O)Nc3ccccc3C)s2)cc1C do in these assays?
USP28 inh: 4; OTUD3 block: 13; USP30 inh: 15; USP17 inh: 74*

How did COc1cc(OC)cc(C(=O)Nc2ccc3c(c2)Sc2ncccc2C(=O)N3C)c1 do in these assays?
USP28 inh: -18; OTUD3 block: -9; USP30 inh: -66; USP17 inh: -17

What do the screens show for `CCOc1ccc(NC(=O)c2cccc(-n3cnnc3)n2)cc1`?
USP28 inh: 25; OTUD3 block: 16; USP30 inh: 20; USP17 inh: 17

How did Cc1noc(-c2csc(C(=O)NCc3ccc(F)cc3F)n2)n1 do in these assays?
USP28 inh: 4; OTUD3 block: -4; USP30 inh: 1; USP17 inh: 0

What do the screens show for `Cc1cccc2c(=O)n(C3CCN(S(=O)(=O)c4ccccc4)CC3)cnc12`?
USP28 inh: 3; OTUD3 block: 1; USP30 inh: 9; USP17 inh: 44*

Results for COc1ccc(CC(NC(C)=O)C(=O)NC2CCN(c3nc(OC)nc(OC)n3)CC2)cc1 (stereo not drawn) ?
USP28 inh: 18; OTUD3 block: 12; USP30 inh: 32*; USP17 inh: 17

Results for Cc1ccccc1NC(=O)CC1C(=O)N(Cc2cccnc2)c2nc3ccccc3n21 (stereo not drawn) ?
USP28 inh: 8; OTUD3 block: 10; USP30 inh: 3; USP17 inh: 6

Results for COc1cccc(-c2nc(-c3ccc(-n4cccn4)nc3)no2)c1 ?
USP28 inh: 5; OTUD3 block: 6; USP30 inh: 7; USP17 inh: 28

What do the screens show for `CCOc1ccc(NC(=O)CSCc2nc(-c3ccc(OC)c(OC)c3)no2)cc1`?
USP28 inh: 20; OTUD3 block: 13; USP30 inh: -14; USP17 inh: 47*

How did Cc1cc(C)c(NC(=O)CSc2nc3nccnc3c(=O)n2Cc2ccccc2Cl)c(C)c1 do in these assays?
USP28 inh: 37*; OTUD3 block: 31*; USP30 inh: -11; USP17 inh: 49*

Results for Cc1ccc(C)c(NC(=O)C[n+]2cc(-c3ccc(F)cc3)n3c2CCC3)c1 ?
USP28 inh: 9; OTUD3 block: 10; USP30 inh: 7; USP17 inh: 6

Results for Cc1cc(C)cc(N(CC(=O)NCc2ccc3c(c2)OCO3)C(=O)c2ccc3c(c2)OCCO3)c1 ?
USP28 inh: 19; OTUD3 block: 13; USP30 inh: 36*; USP17 inh: 24

Results for O=C(NC1CCCCC1)N1CCn2c(nnc2-c2cncc(Br)c2)C1 ?
USP28 inh: 0; OTUD3 block: -9; USP30 inh: 7; USP17 inh: -17

How did COc1ccc(OC)c(-c2cn3ccn(-c4ccc(F)c(Cl)c4)c(=O)c3n2)c1 do in these assays?
USP28 inh: 17; OTUD3 block: 21; USP30 inh: 19; USP17 inh: 39*

What do the screens show for `CC(=O)Nc1ccc(NC(=O)c2ccc(N3C(=O)N4CCc5c([nH]c6ccccc56)[C@@]4(C)C3=O)cc2)cc1`?
USP28 inh: 31*; OTUD3 block: -20; USP30 inh: -59; USP17 inh: 0

What do the screens show for `COc1ccc(N2CCN(CCCNC(=O)c3nnc(Cc4c(F)cccc4Cl)o3)CC2)cc1`?
USP28 inh: 2; OTUD3 block: -3; USP30 inh: 3; USP17 inh: -3

Screening data deposited in PubChem BioAssay by Buhrlage Lab, Dana-Farber Cancer Institute and Novartis Institutes for BioMedical Research (Cambridge, Mass).
